# Reference: PubChem BioAssay (NCATS)
# Inconclusive results are not listed. Entries that show only a call come without a potency. Activity calls are given as the source filed them. Calls come from the whole dose curve; as a rule, active = well fitted curve in the direction sought with a large enough effect; inconclusive = small, poorly fitted or top-dose-only effect, or another doubt; inactive = no such curve, though single readings can be large; an effect the other way counts as inactive or inconclusive.
# Assays:
# [1] = qHTS for Inhibitors of Ubiquitin-specific Protease USP2a Using CHOP2 as the Reporter: Cytotox Assay (AID 652170); note: nearly all actives have a fitted effect of over 70% in size; note: potency is the fitted concentration of half-maximal effect
# Summary of the method: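 HCT116 human colon cancer cells, 600 per well in DMEM with 10% FBS, exposed to compounds for 72 hr at 37 deg C. ATP measured by CellTiter-Glo luminescence, normalized to DMSO cells and no-cell background.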
# [2] = target: Ubiquitin carboxyl-terminal hydrolase 2 (Homo sapiens) (UniProt O75604); assay: qHTS for Inhibitors of Ubiquitin-specific Protease USP2a Using CHOP2 as the Reporter: K484 Substrate (AID 652173);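 note: cleavage of internally quenched K48 di-ubiquitin substrate measured as rising fluorescence over time; potency is the fitted concentration of half-maximal effect; nearly all actives have a fitted effect of over 70% in size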
# Sequence of Ubiquitin carboxyl-terminal hydrolase 2 (Homo sapiens) (O75604 whole entry, looked up): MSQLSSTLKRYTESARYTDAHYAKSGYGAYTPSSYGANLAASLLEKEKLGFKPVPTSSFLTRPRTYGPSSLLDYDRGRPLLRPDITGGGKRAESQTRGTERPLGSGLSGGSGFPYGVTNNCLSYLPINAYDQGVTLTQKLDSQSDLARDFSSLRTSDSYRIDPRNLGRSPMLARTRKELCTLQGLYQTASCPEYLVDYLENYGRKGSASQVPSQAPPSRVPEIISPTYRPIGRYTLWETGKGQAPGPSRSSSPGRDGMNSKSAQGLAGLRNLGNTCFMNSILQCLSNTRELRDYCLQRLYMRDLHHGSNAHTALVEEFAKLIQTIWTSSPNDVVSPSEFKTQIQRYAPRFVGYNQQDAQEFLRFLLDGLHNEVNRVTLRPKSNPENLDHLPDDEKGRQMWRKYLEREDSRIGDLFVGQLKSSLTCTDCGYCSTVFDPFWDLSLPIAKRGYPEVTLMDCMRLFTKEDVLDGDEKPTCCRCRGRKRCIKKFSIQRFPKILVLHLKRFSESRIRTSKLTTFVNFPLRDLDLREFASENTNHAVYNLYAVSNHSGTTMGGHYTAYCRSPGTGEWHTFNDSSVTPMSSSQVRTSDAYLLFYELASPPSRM
# Summary of the method: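 USP2 (dispensed at 5 nM) was pinned with compounds, then DiUb K48 internally quenched fluorescent substrate (dispensed at 100 nM) was added. The buffer was 20 mM Tris pH 8, 2 mM beta-mercaptoethanol and 0.05% CHAPS. Cleavage was read kinetically as rising fluorescence, Ex 525/Em 598.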
# [3] = target: Calcium and integrin-binding protein 1 (Homo sapiens) (UniProt Q99828); assay: Primary qHTS for Identification of Calcium Integrin Binding Protein 1 (CIB1) Competitor (AID 1508620);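 note: GST tagged CIB1 binding a fluorescein labelled alphaIIb integrin peptide tracer; top concentration of the series differs between compounds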
# Sequence of Calcium and integrin-binding protein 1 (Homo sapiens) (Q99828 whole entry, looked up): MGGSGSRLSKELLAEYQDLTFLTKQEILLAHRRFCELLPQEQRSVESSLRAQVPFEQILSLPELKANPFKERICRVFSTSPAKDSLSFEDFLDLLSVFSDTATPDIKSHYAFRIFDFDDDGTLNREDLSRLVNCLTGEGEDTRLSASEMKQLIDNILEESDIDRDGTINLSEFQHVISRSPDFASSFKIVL
# Summary of the method: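 CIB1-GST (1 uM final) and compound incubated 15 min at room temperature before adding FITC-alphaIIb peptide tracer (100 nM final). Competition for binding read by fluorescence polarization (ex 480, em 540) after another 15 min at room temperature.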
# [4] = target: Tyrosine-protein kinase Yes (Homo sapiens) (UniProt P07947); assay: qHTS for small molecule inhibitors of Yes1 kinase: Primary Screen (AID 686947); note: potency is the fitted concentration of half-maximal effect; nearly all actives have a fitted effect of over 60% in size
# Sequence of Tyrosine-protein kinase Yes (Homo sapiens) (P07947 whole entry, looked up): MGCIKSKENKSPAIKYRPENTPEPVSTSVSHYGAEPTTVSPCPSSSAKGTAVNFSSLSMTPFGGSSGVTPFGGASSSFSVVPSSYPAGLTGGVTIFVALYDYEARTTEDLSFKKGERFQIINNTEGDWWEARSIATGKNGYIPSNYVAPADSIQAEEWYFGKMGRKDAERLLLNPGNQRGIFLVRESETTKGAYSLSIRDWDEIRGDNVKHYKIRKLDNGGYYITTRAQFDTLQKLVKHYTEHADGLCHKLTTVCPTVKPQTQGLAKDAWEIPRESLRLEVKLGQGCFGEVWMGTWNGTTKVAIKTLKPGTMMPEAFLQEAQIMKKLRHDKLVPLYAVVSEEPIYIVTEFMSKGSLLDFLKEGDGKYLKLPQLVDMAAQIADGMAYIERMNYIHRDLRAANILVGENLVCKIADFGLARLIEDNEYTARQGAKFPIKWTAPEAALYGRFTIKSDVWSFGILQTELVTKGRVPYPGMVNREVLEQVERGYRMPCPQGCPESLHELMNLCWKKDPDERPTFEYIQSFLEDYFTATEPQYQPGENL
# Summary of the method: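 ADP-Glo luminescence readout; final 4 nM Yes1, 0.1 mM ATP, 0.3 mg/mL poly(E4Y), Tris pH 7.5, MgCl2, DTT, Brij-35. 20 min compound preincubation, 60 min reaction at RT. Normalized to DMSO wells with and without enzyme.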
# [5] = qHTS for small molecule inhibitors of Yes1 kinase: Counter Assay (AID 686950);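 note: no kinase present so only ADP-Glo detection of a fixed ADP amount is tested; luminescence from ADP-Glo reporting ADP in a fixed ATP and ADP mixture; series mostly up to about 77 µM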
# Summary of the method: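 Luminescence read-out from ADP-Glo quantifies a fixed ADP amount (0.02 mM ADP with 0.08 mM ATP) after 60 min at room temperature; signal is normalized between DMSO wells with ATP/ADP and with 0.1 mM ATP alone.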
# [6] = Counterscreen qHTS for small molecule stabilizers of the endoplasmic reticulum resident proteome: GLuc-NoTag assay (AID 1508627); note: potency is the fitted concentration of half-maximal effect
# Summary of the method: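 Luminescence of Gaussia luciferase secreted into the medium (coelenterazine, 0.07x final, unlysed cells) was the read-out. Human SH-SY5Y neuroblastoma cells constitutively secreting untagged GLuc received compound for 19 h, then 100 nM thapsigargin for 4 h.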
smiles,measurement,setting,value
O=C(Nc1ccc(S(=O)(=O)Nc2nccs2)cc1)[C@@H]1CC[C@H](C(=O)c2ccccc2)C1,Potency,[1],inactive
same,Potency,[2],24.3 µM (active)
same,Potency,[3],inactive
Cc1ccc(-c2cc(C(=O)Nc3ccc(S(=O)(=O)NCc4nccs4)cc3)c3ccccc3n2)cc1C,Potency,[1],inactive
same,Potency,[2],3.43 µM (active)
same,Potency,[3],inactive
O=C(Nc1nc(-c2ccccc2)cs1)c1ccccc1,Potency,[1],inactive
same,Potency,[2],24.3 µM (active)
same,Potency,[3],inactive
COc1cccc(NS(=O)(=O)c2ccc(C)cc2)c1C(=O)Nc1nc(-c2ccccc2)cs1,Potency,[1],inactive
same,Potency,[2],4.32 µM (active)
same,Potency,[3],inactive
Cc1ccc(S(=O)(=O)Nc2ccc(C(=O)Nc3nc(-c4ccccc4)cs3)c(Cl)c2)cc1,Potency,[1],14.8 µM (active)
same,Potency,[2],1.93 µM (active)
same,Potency,[3],inactive
Cc1ccc(-c2cc(C(=O)Nc3ccccc3Cl)c3ccccc3n2)cc1C,Potency,[1],inactive
same,Potency,[2],13.7 µM (active)
same,Potency,[3],inactive
Cc1ccc(S(=O)(=O)Nc2ccc(F)cc2C(=O)Nc2nc(-c3ccccc3)cs2)cc1,Potency,[1],14.8 µM (active)
same,Potency,[2],1.93 µM (active)
same,Potency,[3],inactive
Cc1ccc(-c2cc(C(=O)Nc3ccc(-n4cncn4)cc3)c3ccccc3n2)cc1C,Potency,[1],inactive
same,Potency,[2],7.69 µM (active)
same,Potency,[3],inactive
Cc1ccc(-c2cc(C(=O)Nc3ccc(S(=O)(=O)N(C)C)cc3)c3ccccc3n2)cc1C,Potency,[1],inactive
same,Potency,[2],4.32 µM (active)
same,Potency,[3],inactive
COc1cc(C(=O)Nc2nc(-c3ccccc3)cs2)ccc1NS(=O)(=O)c1ccc(C)cc1,Potency,[1],inactive
same,Potency,[2],2.73 µM (active)
same,Potency,[3],inactive
COc1ccccc1NC(=O)c1cc(-c2ccc(C)c(C)c2)nc2ccccc12,Potency,[1],inactive
same,Potency,[2],10.9 µM (active)
same,Potency,[3],inactive
COc1ccc(NS(=O)(=O)c2ccc(C)cc2)cc1C(=O)Nc1nc(-c2ccccc2)cs1,Potency,[1],inactive
same,Potency,[2],3.43 µM (active)
same,Potency,[3],inactive
Cc1ccc(S(=O)(=O)Nc2ccccc2C(=O)Nc2ccc(-c3ccccc3)nn2)cc1,Potency,[1],inactive
same,Potency,[2],3.85 µM (active)
same,Potency,[3],inactive
Cc1ccc(S(=O)(=O)Nc2ccccc2C(=O)Nc2ncc(-c3ccccc3)s2)cc1,Potency,[1],18.7 µM (active)
same,Potency,[2],1.93 µM (active)
same,Potency,[3],inactive
Cc1ccc(S(=O)(=O)Nc2ccccc2C(=O)Nc2nc(-c3ccccc3)co2)cc1,Potency,[1],5.9 µM (active)
same,Potency,[2],2.73 µM (active)
same,Potency,[3],inactive
Cc1ccc(NS(=O)(=O)c2ccccc2C(=O)Nc2nc(-c3ccccc3)cs2)cc1,Potency,[2],3.43 µM (active)
same,Potency,[3],inactive
O=C(Nc1ccc(S(=O)(=O)Nc2nccs2)cc1)C1CCC2(CCC2)CC1,Potency,[1],inactive
same,Potency,[2],24.3 µM (active)
same,Potency,[3],inactive
Cc1ccc(S(=O)(=O)Nc2ccccc2C(=O)Nc2ccc(-c3ccccc3)cn2)cc1,Potency,[2],2.17 µM (active)
same,Potency,[3],inactive
Cc1ccc(-c2cc(C(=O)Nc3ccc(S(=O)(=O)Nc4ccc(C#N)cc4)cc3)c3ccccc3n2)cc1C,Potency,[1],inactive
same,Potency,[2],3.06 µM (active)
same,Potency,[3],inactive
Cc1ccc(S(=O)(=O)Nc2cc(C(=O)Nc3nc(-c4ccccc4)cs3)ccc2Cl)cc1,Potency,[1],inactive
same,Potency,[2],2.17 µM (active)
same,Potency,[3],inactive
O=C(Cc1ccc2ccccc2c1)Nc1ccc(S(=O)(=O)Nc2nccs2)cc1,Potency,[1],inactive
same,Potency,[2],12.2 µM (active)
same,Potency,[3],inactive
Cc1ccc(S(=O)(=O)Nc2ccccc2C(=O)Nc2cccc(-c3ccccc3)c2)cc1,Potency,[1],16.6 µM (active)
same,Potency,[2],2.17 µM (active)
same,Potency,[3],inactive
Cc1ccc(CNc2ccccc2C(=O)Nc2nc(-c3ccccc3)cs2)cc1,Potency,[2],21.7 µM (active)
same,Potency,[3],inactive
Cc1ccc(S(=O)(=O)n2cc(C(=O)Nc3nc(-c4ccccc4)cs3)c3ccccc32)cc1,Potency,[1],inactive
same,Potency,[2],6.11 µM (active)
same,Potency,[3],inactive
Cc1ccc(C(=O)[C@H]2CC[C@@H](C(=O)Nc3ccc(S(=O)(=O)Nc4nccs4)cc3)C2)cc1C,Potency,[1],inactive
same,Potency,[2],3.85 µM (active)
same,Potency,[3],inactive
Cc1ccc(-c2cc(C(=O)Nc3ccc(S(N)(=O)=O)cc3)c3ccccc3n2)cc1C,Potency,[1],inactive
same,Potency,[2],7.69 µM (active)
same,Potency,[3],inactive
Cc1ccc(-c2cc(C(=O)N(C)c3ccccc3)c3ccccc3n2)cc1C,Potency,[1],inactive
same,Potency,[2],21.7 µM (active)
same,Potency,[3],inactive
CC(C)Oc1ccccc1C(=O)Nc1nc(-c2ccccc2)cs1,Potency,[1],inactive
same,Potency,[2],17.2 µM (active)
same,Potency,[3],inactive
CCC1CCC(C(=O)Nc2ccc(S(=O)(=O)Nc3nccs3)cc2)CC1 (stereo not drawn),Potency,[1],inactive
same,Potency,[2],27.3 µM (active)
same,Potency,[3],inactive
COc1cc(NS(=O)(=O)c2ccc(C)cc2)ccc1C(=O)Nc1nc(-c2ccccc2)cs1,Potency,[2],2.73 µM (active)
same,Potency,[3],inactive
COc1ccc(Cl)cc1C(=O)Nc1nc(-c2ccccc2)cs1,Potency,[1],inactive
same,Potency,[2],9.68 µM (active)
same,Potency,[3],inactive
Cc1ccc(S(=O)(=O)Nc2cncc(C(=O)Nc3nc(-c4ccccc4)cs3)c2)cc1,Potency,[1],inactive
same,Potency,[2],6.85 µM (active)
same,Potency,[3],inactive
O=C1Nc2ccc(C(=O)c3ccco3)cc2/C1=C/c1cc(Cl)c(O)c(Cl)c1,Potency,[4],0.463 µM (active)
same,outcome,[5],inactive
same,Potency,[3],inactive
Cc1ccc(-c2cc(C(=O)NCc3ccc(S(C)(=O)=O)cc3)c3ccccc3n2)cc1C,Potency,[2],10.9 µM (active)
same,Potency,[3],inactive
COc1cc2c(cc1OC)[C@H](C)N(CC1C(=O)O[C@@H]3C[C@@]4(C)CCC[C@H](C)[C@@]45OC5[C@H]13)CC2 (stereo partly drawn),Potency,[6],35.5 µM (active)
